Reference: PubChem BioAssay (Tox21)
Results filed as inconclusive are left out. Active and inactive are the calls of the source. Unless noted, calls come from the whole dose curve; as a rule, active = well fitted curve in the direction sought with a large enough effect in the repeat runs; inconclusive = weak or mixed curves; inactive = no such curve, though single readings can be large; an effect the other way counts as inactive or inconclusive.

How the values were obtained:
[1] = qHTS RealTime-Glo MT Cell Viability Assay in HEK293 cells - 0 hour (AID 1224880); note: top concentration of the series differs between compounds; nearly all actives have a fitted effect of over 45% in size
Summary of the method: (§1)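 Kinetic, non-lysing viability readout. Seed HEK293 (600/well) with reagent, incubate 5 h at 37 C/5% CO2, pin 23 nL compound in DMSO, incubate at 37 C, read luminescence at 0, 8, 16, 24, 32, 40 h.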

[2] = A CellTox Green Cytotoxicity Assay to monitor cytotoxicity in HEK293 cells - 32 hour (AID 1224881); note: nearly all actives have a fitted effect of over 40% in size
Summary of the method: (§2)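 Real-time, in one plate: 600 HEK293 cells/well with dead-cell DNA dye, pinned compound after 5 h, 37 C incubation over 40 h; viable cells give no appreciable fluorescence.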

[3] = A CellTox Green Cytotoxicity Assay to monitor cytotoxicity in HepG2 cells - 0 hour (AID 1224882); note: nearly all actives have a fitted effect of over 35% in size
Summary of the method: (§3)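 Cytotoxicity was tracked as dead-cell DNA fluorescence in HepG2 cells treated with test compounds at 37 C; each time-point value comes from one kinetic series spanning 0, 8, 16, 24, 32 and 40 h.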

[4] = A CellTox Green Cytotoxicity Assay to monitor cytotoxicity in HepG2 cells - 32 hour (AID 1224883); note: nearly all actives have a fitted effect of over 50% in size
Summary of the method: as §3

[5] = A CellTox Green Cytotoxicity Assay to monitor cytotoxicity in HEK293 cells - 8 hour (AID 1224884); note: nearly all actives have a fitted effect of over 35% in size
Summary of the method: as §2

[6] = qHTS RealTime-Glo MT Cell Viability Assay in HepG2 cells - 16 hour (AID 1224885); note: nearly all actives have a fitted effect of over 50% in size
Summary of the method: (§4)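 HepG2 cells (600/well) were dispensed with RealTime-Glo reagents, incubated 5 h at 37 °C, then treated with compounds in DMSO for up to 40 h. Nonlytic NanoLuc luminescence reflecting viable cells was read at each stated time point.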

[7] = qHTS RealTime-Glo MT Cell Viability Assay in HEK293 cells - 24 hour (AID 1224886); note: top concentration of the series differs between compounds; nearly all actives have a fitted effect of over 50% in size
Summary of the method: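 HEK293 cells seeded with NanoLuc/prosubstrate reagent, rested 5 h at 37 C, then dosed and kept at 37 C up to 40 h. Nonlytic real-time luminescence from viable cells read at 0, 8, 16, 24, 32 and 40 h.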

[8] = qHTS RealTime-Glo MT Cell Viability Assay in HEK293 cells - 8 hour (AID 1224887); note: top concentration of the series differs between compounds; nearly all actives have a fitted effect of over 50% in size
Summary of the method: as §1

[9] = A CellTox Green Cytotoxicity Assay to monitor cytotoxicity in HEK293 cells - 16 hour (AID 1224888); note: nearly all actives have a fitted effect of over 35% in size
Summary of the method: as §2

[10] = qHTS RealTime-Glo MT Cell Viability Assay in HepG2 cells - 0 hour (AID 1224889); note: nearly all actives have a fitted effect of over 50% in size
Summary of the method: as §4

[11] = A CellTox Green Cytotoxicity Assay to monitor cytotoxicity in HepG2 cells - 8 hour (AID 1224890); note: nearly all actives have a fitted effect of over 45% in size
Summary of the method: as §3

[12] = qHTS assay to identify small molecule antagonists of the estrogen receptor alpha (ER-alpha) signaling pathway using the BG1 cell line in the presence of 0.1 nM 17-beta-estradiol - cell viability counter screen (AID 1259241); note: nearly all actives have a fitted effect of over 40% in size
Summary of the method: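 VM7Luc4E2 cells (endogenous full-length ER-alpha, 4xERE-luciferase), cultured 5 days in charcoal-stripped serum, exposed to compounds with 0.1 nM 17beta-estradiol (final) for 22 hr at 37C. Viability read in same wells as live-cell protease fluorescence after 30 min.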

[13] = qHTS assay to identify small molecule antagonists of the androgen receptor (AR) signaling pathway using the MDA cell line in the presence of 0.5 nM R1881 - cell viability counter screen (AID 1259242); note: nearly all actives have a fitted effect of over 45% in size
Summary of the method: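 Cells seeded at 3,000/well and allowed 5 hr at 37C, 0% CO2 before compound transfer and R1881 (0.5 nM final) addition; 16 hr later, live-cell protease fluorescence indicated cytotoxicity.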

[14] = molecular target: Estrogen receptor (Homo sapiens) (UniProt P03372); assay: qHTS assay to identify small molecule antagonists of the estrogen receptor alpha (ER-alpha) signaling pathway using the BG1 cell line in the presence of 0.1 nM 17-beta-estradiol (AID 1259244); note: nearly all actives have a fitted effect of over 50% in size
Sequence of Estrogen receptor (Homo sapiens) (P03372 whole entry, looked up): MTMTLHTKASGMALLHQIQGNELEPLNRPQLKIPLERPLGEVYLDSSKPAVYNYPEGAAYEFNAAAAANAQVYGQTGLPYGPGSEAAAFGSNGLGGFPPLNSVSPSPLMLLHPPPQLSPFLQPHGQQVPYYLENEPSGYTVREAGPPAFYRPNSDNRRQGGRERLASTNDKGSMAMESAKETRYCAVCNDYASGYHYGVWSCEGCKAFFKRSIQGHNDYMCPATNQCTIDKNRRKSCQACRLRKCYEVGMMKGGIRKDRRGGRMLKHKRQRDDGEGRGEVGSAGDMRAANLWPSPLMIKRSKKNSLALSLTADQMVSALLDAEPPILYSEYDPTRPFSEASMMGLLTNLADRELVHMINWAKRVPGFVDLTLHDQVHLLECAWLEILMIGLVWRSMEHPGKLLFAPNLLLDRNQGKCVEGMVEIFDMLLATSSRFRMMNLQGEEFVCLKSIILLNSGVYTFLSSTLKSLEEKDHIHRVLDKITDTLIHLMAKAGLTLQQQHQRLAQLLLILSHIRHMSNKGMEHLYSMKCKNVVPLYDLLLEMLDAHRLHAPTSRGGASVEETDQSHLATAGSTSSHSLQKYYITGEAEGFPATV
Summary of the method: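 Luciferase signal from VM7Luc4E2 ERE-reporter cells, co-dosed with test compound and 0.1 nM final 17beta-estradiol for 22 h, read with ONE-Glo.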

[15] = qHTS assay to identify small molecule HDAC inhibitors (AID 1259364);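 note: wild-type HCT-116 cells with endogenous class I/II HDAC activity; top concentration of the series differs between compounds; nearly all actives have a fitted effect of over 45% in size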
Summary of the method: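 HCT-116 wt cells, 1,500/well, overnight attach. Compounds (DMSO) 2 h, 37 °C. HDAC-Glo I/II, 30 min RT. Luminescence.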

[16] = qHTS assay to identify small molecule HDAC inhibitors - cell viability counter screen (AID 1259365)
Summary of the method: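 Wild-type HCT-116 cells, 1,500/well, cultured overnight, then compound-treated 2 h at 37 C. Viability measured as ATP luminescence with CellTiter-Glo after 30 min at room temperature.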

[17] = qHTS assay to identify small molecule agonists of the sonic hedgehog signaling (Shh) pathway - cell viability counter screen (AID 1259366); note: nearly all actives have a fitted effect of over 50% in size
Summary of the method: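 NIH/3T3-derived Gli1-Luc reporter cells, 2,000 per well, received compound after 4 h and were treated about 23 h at 37C. Viability measured in the same wells by CellTiter-Fluor fluorescence after 1 h.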

[18] = qHTS assay to identify small molecule antagonists of the sonic hedgehog signaling (Shh) pathway - cell viability counter screen (AID 1259367); note: nearly all actives have a fitted effect of over 55% in size
Summary of the method: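 Conditioned medium drove Shh signaling in 3T3 Gli1-Luc cells exposed to compounds at 37C and 5% CO2. Viability was determined from CellTiter-Fluor fluorescence, with reagent incubated 1 hr after 23 hr of treatment.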

[19] = qHTS assay to identify small molecule phospholipidosis (PLD) inducers (AID 1259344; active = well fitted curve in the direction sought with a large enough effect; an effect the other way counts as inactive or inconclusive)
Summary of the method: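 After 4 h attachment on collagen I, HepG2 cells were dosed with compound alongside LipidTOX Red, kept 24 h at 37 C, fixed, and imaged for lamellar phospholipid pits.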

Measured: Potency

O=[N+]([O-])c1cccc(Cl)c1
inactive: [1] | [2] | [3] | [4] | [5] | [6] | [7] | [8] | [9] | [10] | [11] | [12] | [13] | [14] | [15] | [16] | [17] | [18]

C=C(C)C(=O)OCCCCCCCCCCCC
inactive: [1] | [2] | [3] | [4] | [5] | [6] | [7] | [8] | [9] | [10] | [11] | [12] | [13] | [14] | [15] | [16] | [17] | [18]

CC1=CC[C@H]2C[C@@H]1C2(C)C
inactive: [1] | [2] | [3] | [4] | [5] | [6] | [7] | [8] | [9] | [10] | [11] | [12] | [13] | [14] | [15] | [16] | [17] | [18]

CNC[C@H](O)[C@@H](O)[C@H](O)[C@H](O)CO
inactive: [1] | [2] | [3] | [4] | [5] | [6] | [7] | [8] | [9] | [10] | [11] | [12] | [13] | [19] | [15] | [16] | [17] | [18]

CC1=C(/C=C/C(C)=C/C=C/C(C)=C/CO)C(C)(C)CCC1
inactive: [1] | [2] | [3] | [4] | [5] | [6] | [7] | [8] | [9] | [10] | [11] | [12] | [13] | [14] | [19] | [15] | [16] | [17] | [18]

C=C1C2CCC(C2)C1(C)C (configuration not stated)
inactive: [1] | [2] | [3] | [4] | [5] | [6] | [7] | [8] | [9] | [10] | [11] | [12] | [13] | [14] | [15] | [16] | [17] | [18]

NC(=O)/N=N/C(N)=O
inactive: [1] | [2] | [3] | [4] | [5] | [6] | [7] | [8] | [9] | [10] | [11] | [12] | [13] | [14] | [15] | [16] | [17] | [18]
